In the supplement of paper PMC6555819:

Assays:
Experiment in all cases: PBM binding z-score (relative to random genomic background probes); higher = stronger binding; sequences stand for … in GC…GCGATTGACAGCGTAGAATGAAGG
[1] = tested on: FXR:RXRa (NR concentration 270 nM, RXRa partner concentration 90 nM)
How it was run: (§1)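 The probes on custom Agilent 4×180K protein-binding microarrays were double-stranded, with 34-nt variable regions bearing direct-repeat seeds, single-nucleotide variants, half-site ablations and random human genomic background sequences. Incubation lasted 1 h with ligand-free nuclear receptor dimers in PBS pH 7.4, 2% milk, 0.02% Triton X-100, 1 mM DTT, 0.2 mg/mL BSA and 0.4 mg/ml salmon testes DNA. Antibodies against each partner (one per run) detected bound dimers, and fluorescence scans were regression-normalized. Binding z-scores take the random background probes as reference.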

[2] = tested on: LXRa:RXRa (NR concentration 270 nM, RXRa partner concentration 90 nM)
How it was run: as §1

[3] = tested on: LXRa homodimer (NR concentration 270 nM)
How it was run: as §1

[4] = tested on: LXRb:RXRa (NR concentration 270 nM, RXRa partner concentration 90 nM)
How it was run: as §1

[5] = tested on: LXRb homodimer (NR concentration 270 nM)
How it was run: as §1

[6] = tested on: PPARa:RXRa (NR concentration 270 nM, RXRa partner concentration 90 nM)
How it was run: as §1

[7] = tested on: PPARg:RXRa (NR concentration 180 nM, RXRa partner concentration 90 nM)
How it was run: as §1

[8] = tested on: PPARg:RXRa 270nM:90nM, anti-RXR (NR concentration 270 nM, RXRa partner concentration 90 nM)
How it was run: as §1

[9] = tested on: PPARg:RXRa 30nM:10nM, anti-RXR (NR concentration 30 nM, RXRa partner concentration 10 nM)
How it was run: as §1

[10] = tested on: PPARg:RXRa 90nM:30nM, anti-RXR (NR concentration 90 nM, RXRa partner concentration 30 nM)
How it was run: as §1

Row | Sequence | PBM binding z-score [1] | PBM binding z-score [2] | PBM binding z-score [3] | PBM binding z-score [4] | PBM binding z-score [5] | PBM binding z-score [6] | PBM binding z-score [7] | PBM binding z-score [8] | PBM binding z-score [9] | PBM binding z-score [10]
1 | GTACCAGGGTGAATAGGTCGTTGATGAGTAGGCG | 0.645 | 0.813 | -0.254 | 0.582 | -0.461 | 2.09 | 1.15 | 1.61 | 0.0734 | 0.776
2 | CCTTTCGGGTCACTCCAGGTTATAGCATCGGAGT | 4.95 | 7.32 | 2.02 | 5.17 | 0.836 | 4.58 | 3.15 | 3.78 | 1.09 | 2.75
3 | ACTAGCTGGCCAAGGGTCACTCAAGATTAGTCCG | 2.23 | 2.82 | 0.129 | 2.53 | -0.388 | 3.71 | 4.25 | 5.31 | 3.16 | 5.05
4 | TTACCAAGGTGAGCTGACGTCGTTGATCCAACTC | -0.0042 | -0.397 | -0.855 | -0.446 | -0.946 | 0.149 | 0.0549 | 0.41 | -0.0176 | -0.026
5 | TCTGCTAGGTCAGTTGGTCAGCTACCGAGCTGCC | 0.866 | 0.506 | -0.683 | -0.00907 | -0.0816 | 1.21 | 0.156 | 1.79 | 1.19 | 1.29
6 | TCGAGTAGGTTAGGGGCATGCAGAATGGCGTCGA | 0.354 | 0.125 | -0.474 | 0.49 | -0.161 | 1.29 | 0.641 | 1.68 | 0.979 | 1.27
7 | CAAACTAGGTCGCGAAAGGTCAAAGTCGAATGAC | 6.26 | 6.45 | 5.69 | 5.96 | 1.92 | 6.03 | 7.96 | 6.66 | 4.55 | 6.34
8 | CCTCGGAGGACAAAAGGTCAGAGCTGTCCGCTTT | 3.66 | 4.52 | 2 | 3.34 | -0.114 | 3.96 | 1.65 | 3.76 | 1.1 | 3.22
9 | CTACCAAGGTGAACAACGTCGTTGATTACTATTC | 0.772 | 0.327 | -0.307 | 0.812 | -0.301 | 1.29 | 0.69 | 0.538 | -0.133 | 0.52
10 | CCTCCAAGGTCAGAGAGGTCAGTGAATGCCGAGT | 5.62 | 5.09 | 2.77 | 4.43 | 0.381 | 4.71 | 3.2 | 4.06 | 1 | 2.54
11 | CCACACAGGTGAGAAGGTAACTCAGCCTCGATTA | 0.187 | 0.0665 | 0.368 | 0.214 | -0.197 | 0.855 | 0.76 | 0.577 | -0.223 | 0.451
12 | TCGAGTAGGTTACGAATGGGGCATTCAGCTTTCT | 0.143 | 0.677 | -0.52 | 0.42 | -0.693 | 0.834 | 0.32 | 0.972 | 0.971 | 0.914
13 | ACTAGCAGGCCAATTTTGGGTCACTCAAACAAAG | 0.105 | 0.0624 | 0.139 | 0.747 | -0.68 | 1.8 | 0.396 | 0.508 | -0.304 | -0.0238
14 | CGTCAAAGTTCAACTAGGGTAACGTAAAGCACGC | 7.53 | 6.47 | 4.77 | 4.43 | 2.39 | 5.32 | 5.78 | 5.97 | 2.98 | 5.07
15 | TCGAGTAGGTTAGTCGGGGCATTCACCCAACATA | 0.0292 | 0.103 | -0.165 | 0.627 | -0.651 | 0.713 | 0.0859 | 0.905 | 0.99 | 0.993
16 | TCTTGTAGATCAACTGGAGGTTAAGAAAGATCGA | 0.425 | 1.71 | 1.03 | 1.22 | -0.276 | 1.53 | -0.287 | 1.31 | 2.76 | 1.89
17 | AGAATGAGGTTACCAAATATCAGGGAAACGCTTG | 1.57 | 2.74 | -0.144 | 1.81 | -0.351 | 3.3 | 2.58 | 2.84 | 1.07 | 2.04
18 | AGAATGAGGTTAAGATCAGGGACACAGAATACAT | 2.45 | 2.04 | 0.0815 | 1.81 | 0.324 | 3.55 | 2.54 | 2.39 | 0.988 | 1.85
19 | CCTACTGGTCCACGAAAGGTCATTGATTCAGTGA | 3.9 | 4.86 | 5.19 | 4.6 | 1.21 | 4.38 | 1.3 | 3.07 | 0.699 | 2.22
20 | TGAATGAGGTTATAAGATCACGGAACGTTGCAAA | 1.72 | 1.49 | -0.0904 | 1.48 | -0.205 | 3.21 | 2.15 | 2.44 | 1.12 | 2.05
21 | ACTAGTTGGTCAGCTGAGGTCAGACACAATTCGG | 2.41 | 1.65 | 1.19 | 2.03 | 0.149 | 2.42 | 0.879 | 1.07 | 0.223 | 0.908
22 | TCTCGTAGATCAGCAGGTTAAGAAAGCTGGCCAA | -0.53 | -0.117 | -0.522 | 0.0597 | -1.13 | 0.428 | -0.691 | 1.22 | 2.41 | 2.08
23 | AGAAAGAGGTTACCAAAGATCAGGGAAACGCTTG | 2.31 | 6.51 | -0.18 | 3.65 | 0.0945 | 3.37 | 2.1 | 2.36 | 0.802 | 1.77
24 | ATATGTAGGTTAGCTGGGGTCATTGAGACTAGGC | 4.97 | 5.62 | 2.48 | 4.62 | 1.35 | 5.24 | 5.52 | 5.03 | 2.46 | 4.26
25 | CGAACGAGGGCATCAGTTGATAGCAAATGCCGAT | 0.292 | 0.0604 | -0.396 | 0.107 | -0.651 | 1.19 | 1.1 | 0.934 | -0.0649 | 0.293
